Source: PubChem BioAssay (National Center for Advancing Translational Sciences (NCATS))
The list is not random: actives were taken first. Their share in the collection is about 5.6%.
PKM2 activator = PKM2 (human) enzyme activation | hit rate 0.34% among 260,000 | AID 1631 | Potency, µM (series often up to 57.5 µM), inactives show at the top dose activation, most hits filed as activators | purified PKM2, Kinase-Glo ATP luminescence, activation; response scale: 0% is enzyme alone, no compound | P14618; also: potency is read from the fitted curve at half-maximal effect; nearly all actives have a fitted effect of over 55% in size
Target sequence (P14618 whole entry, looked up): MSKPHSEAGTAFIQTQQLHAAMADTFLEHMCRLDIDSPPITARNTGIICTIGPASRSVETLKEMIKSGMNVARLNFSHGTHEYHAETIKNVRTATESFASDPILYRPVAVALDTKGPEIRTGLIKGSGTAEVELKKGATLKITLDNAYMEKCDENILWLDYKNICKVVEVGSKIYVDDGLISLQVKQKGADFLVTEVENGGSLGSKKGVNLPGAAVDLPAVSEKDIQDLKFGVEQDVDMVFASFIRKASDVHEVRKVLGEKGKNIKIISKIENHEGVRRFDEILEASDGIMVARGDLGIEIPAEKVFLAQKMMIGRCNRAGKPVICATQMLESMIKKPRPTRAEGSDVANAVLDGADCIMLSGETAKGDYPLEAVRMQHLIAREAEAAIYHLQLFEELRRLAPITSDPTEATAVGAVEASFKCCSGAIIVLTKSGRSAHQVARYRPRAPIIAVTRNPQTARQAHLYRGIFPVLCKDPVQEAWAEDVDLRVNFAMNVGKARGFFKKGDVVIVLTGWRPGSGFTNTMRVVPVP
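Kinase-Glo luminescence reports ATP generated from ADP (0.1 mM) and PEP (0.5 mM) by purified hPK-M2 after 1 h at room temperature, pH 7.2 imidazole buffer; intermediate enzyme activity allows detecting inhibitors and activators.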
Six1-Eya2 inh = inhibitors of human Six1/Eya2 interaction; AlphaScreen GST-Six1/His-Eya2 binding, biochemical; stronger effect = lower value; activity change, % (concentration not given with the values); hit rate 0.56% among 360,000; AID 651725; in the data active = activity change below about -65%; inconclusive = mostly about -30% to -63%
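Homogeneous AlphaScreen proximity assay pairing GST-Six1 with His-tagged Eya2 (added as 5X mix: 250 nM and 500 nM) in 50 mM Tris pH 8.0, 300 mM NaCl, 1 mM TCEP. Glutathione donor and nickel acceptor beads; 1 h, 37 °C, dark.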
VP16 counter = inhibits Gal4-VP16 luciferase reporter, ROR gamma counter-screen; AID 2546; hit rate 3.5% among 310,000; Drosophila S2 Gal4-VP16 UAS-luciferase, luminescence, 20 h; Potency, µM (series often up to 53.6 µM), without a hit: at the top dose activity, negative = inhibition, actives largely listed as inhibitors;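 also: Gal4-VP16 expression switched on by copper sulfate through the metallothionein promoter; potency is read from the fitted curve at half-maximal effect; nearly all actives have a fitted effect of over 50% in size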
CtBP-E1A blk = CtBP/E1A binding inhibition; AlphaScreen GST-E1A/His-CtBP binding, 1536-well; stronger effect = lower value; activity change, % (no concentration beside the values); hit rate 0.49% among 340,000; AID 651724; in the data active = activity change below about -65%; inconclusive = mostly about -30% to -63%
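GST-E1A and His-tagged CtBP (125 nM each as 5X stock) were preincubated with pin-transferred compound for 2 h at 37 °C in the dark, then glutathione donor and nickel acceptor beads were added for 1 h before AlphaScreen reading.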
RORg inh = blocks mouse ROR gamma transcriptional activity | P51450 | Drosophila S2 Gal4-RORgamma UAS-luciferase reporter, 20 h | Potency, µM (top dose mostly 53.6 µM), for the others: at the highest dose activity change, negative = inhibition, usual class: inhibitors | hit rate 5.4% among 310,000 | AID 2551; also: potency is read from the fitted curve at half-maximal effect; nearly all actives have a fitted effect of over 60% in size
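Luminescence from a UAS-regulated Photinus luciferase reporter in stably transfected Drosophila Schneider cells is measured; decreased signal marks ROR gamma inhibition. Fusion expression is induced by 700 uM copper sulfate for 20 hr.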
* marks the source's active call; other numbers are inactive results; ? = inconclusive; . = no result given; [ ] = remark or other dose. Unless noted, calls follow the shape of the dose curve; as a rule, active = well fitted curve in the direction sought with a large enough effect; inconclusive = small, poorly fitted or top-dose-only effect, or another doubt; inactive = no such curve, though single readings can be large; an effect the other way counts as inactive or inconclusive. % is scaled to controls: 0 for no effect and ±100 for the full control effect.

SMILES	PKM2 activator	Six1-Eya2 inh	VP16 counter	CtBP-E1A blk	RORg inh
Cc1ccc(-c2nc(Nc3ccc(O)cc3)c3ccccc3n2)cc1	.	-14	1%	-9	-13%
COc1ccc(NC(=S)Nc2ccccc2)cc1	8%[11.5 µM]	4	?	3	?
Cc1ccc2[nH]c3c(=O)n(N)c(C)nc3c2c1	0%	4	-9%	-2	0%
CC(C)(C)c1ccc(C(=O)O/N=C(\N)c2ccccn2)cc1	.	6	5µM*	-1	0.16µM*
CCC(=O)Nc1nc2ccccc2n1CCN(CC)CC	1%	2	-12%	3	?
O=C(O)c1ccc(NS(=O)(=O)/C=C/c2ccccc2)cc1	4%	0	-4%	0	0%
O=C(Cn1cnc2ccccc21)Nc1ccc(SC(F)F)cc1	1%	-2	7.9µM*	1	4µM*
Cc1cccc(C)c1NC(=S)N(C)CCc1ccccn1	-8%	-5	0%	0	-15%
COc1cccc2cc(C(=O)NCCN3CCOCC3)oc12	10%	0	-2%	-2	-4%
COc1ccc(C(=O)/C=C/c2ccsc2)cc1CSCC(=O)O	2%	-3	10µM*	2	10µM*
COc1ccccc1Cn1c(=S)[nH]c2cc(C(=O)N3CCCC(C)C3)ccc2c1=O (stereo not drawn)	.	-1	.	-2	.
Cc1cc(C)c(C)c(OCCCn2ccnc2)c1	-1%	-12	-10%	-5	16µM*
CCOC(=O)[C@H]1[C@H]2COc3ccc(C)cc3[C@@H]2N2C(=O)CN(C)C(=O)[C@@]12C	.	-1	.	4	.
CCn1c(=O)n(CC)c2cc(N3CCCC3)c(NC(=O)c3ccc(C)c([N+](=O)[O-])c3)cc21	0%[0.46 µM]	-14	1%	-18	-32%
COc1ccc(OCC(=O)N/N=C2\CCCCc3ccccc32)cc1	3%	4	-10%	-1	5%
COc1ccc(C(=O)NC(=S)NNC(=O)c2ccco2)cc1	-1%	-9	?	-1	11µM*
Clc1ccccc1-c1ccc2ncnc(NC3CCNCC3)c2c1	.	.	0%	.	-18%
CC(C)n1c(-c2ccccc2F)n[nH]c1=S	-4%	2	11µM*	-4	3.2µM*
Cn1c(C(=O)N2CCC(C(=O)NCc3ccccc3)CC2)cc2sccc21	.	-7	1%	-5	43%
C=CCSc1nnc(-c2cc3c(-c4ccccc4)nn(C)c3s2)n1C	4%	-75*	-16%	-76*	2%
Cc1nn(-c2ccc(NC(=O)c3ccncc3)cc2)c(C)c1Cl	0%	6	7.9µM*	-5	?
COc1ccc(N2C(=O)c3ccccc3NC(=O)C2C(=O)Nc2ccc3c(c2)OCCO3)cc1 (stereo not drawn)	.	-8	.	0	.
CCOCCCN1CN(Cc2ccccc2)CNC1=S	3%	12	3.5µM*	-1	2.5µM*
COc1cc(CNC2CCCCCCC2)c(Br)cc1OCCO	1%[11.5 µM]	2	-8%	4	3%
Cc1ccc(C(=O)CC(=O)c2ccccc2)cc1	-1%	10	?	.	11µM*
SMILES	PKM2 activator	Six1-Eya2 inh	VP16 counter	CtBP-E1A blk	RORg inh
O=C(N/N=C/C=C/c1ccccc1)c1cc2c(ccc3ccccc32)o1	-2%	1	?	-1	7.1µM*
O=C(COc1cc2oc(=O)c3c(c2cc1Cl)CCC3)Nc1ccccn1	.	0	-10%	-6	-4%
C#C[C@]1(O)CCC2C3CCC4=Cc5oncc5C[C@@]4(C)C3CC[C@@]21C (stereo partly drawn)	.	.	0%	.	-33%
CN(C)c1ccc(C(=O)N/N=C/c2cc(Br)cc(Br)c2O)cc1	-7%	-2	5.6µM*	-15	2.8µM*
COc1ccc(N/C=C2\CCc3ccccc3C2=O)cc1	-41%	5	?	18	8.9µM*
Cc1ccc(NC(=O)CCc2nc3sc4c(c3c(=O)[nH]2)CCCC4)c(Br)c1	.	-2	.	6	.
CCn1c2ccccc2c(=O)c2ccccc21	16%	5	18%	5	-25%
CNC(=O)NC(=O)CSc1nc2cc(C(=O)OC)ccc2c(=O)n1-c1ccccc1	0%	2	22µM*	-1	-44%
S=C(Nc1ccccc1)Nc1nc2ccccc2n1CCOc1ccc(Br)cc1	2%	-12	2.2µM*	4	1.8µM*
COc1ccc(/C=C/C(=O)Oc2cc(C)[nH]c(=O)c2[N+](=O)[O-])cc1OC	-5%	3	-1%	-10	-19%
COc1ccc(-c2nc3ccccn3c2NCc2ccc3c(c2)OCO3)cc1	-6%	-18	-23%	-3	?
CSc1cccc(NC(=O)c2ccc(NC3=NC4CS(=O)(=O)CC4S3)cc2)c1 (stereo not drawn)	1%	-1	0%	-2	30%
COc1ccc(O)c(C(=O)CC(=O)c2ccccc2C)c1	-1%	-8	0.71µM*	-7	20%
O=C1/C(=C/c2cccnc2)SC(=S)N1C1CCS(=O)(=O)C1 (stereo not drawn)	-1%	-5	?	6	11µM*
O=C(Nc1nnc(-c2ccncc2)o1)c1ccc2ccccc2c1	-18%	-5	0.56µM*	-18	1.1µM*
COc1ccc(C=NNC(=S)NC23CC4CC(CC(C4)C2)C3)cc1OC	.	-18	.	-15	.
CCOC(=O)N/N=C(\C)c1ccccc1OC(F)F	-12%	6	-4%	7	13%
